Screening results as filed in PubChem BioAssay.
hgDAF-12 ag: activates the H. glycines DAF-12 receptor ligand-binding domain. HEK293 GAL4-hgDAF12 UAS-luciferase reporter, agonist luminescence; normalized to butyrate control. activation, % at 6.8 µM. actives 1.8% (n = 370,000). AID 687014;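 active means activation above a cutoff set at the mean of all screened compounds plus 3 SD, cut at about 10% in these data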;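 further: 0% = DMSO wells and 100% = sodium butyrate wells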
DAX1 inh-1: NR0B1 (DAX1) inhibition; P51843; actives 0.99% (n = 340,000); inhibition, % at 6.75 µM; HEK293 Gal4-DAX1 luciferase reporter, luminescence;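 active means inhibition above the mean over all tested compounds plus 3 SD, cut at about 4.2% in these data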;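 further: 0% = DAX1-transfected cells with DMSO and 100% = empty-vector control cells with DMSO; inhibition shows as a rise in luminescence from relieved DAX1 repression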
hcDAF12 agonist: H. contortus DAF-12 activation, primary screen; HEK293 hcDAF-12 lit1-tk-luc reporter, luminescence; 0% DMSO, 100% Δ7-dafachronic acid; activation, % at 6.8 µM; actives 1.4% (n = 370,000); AID 652067;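 active means activation above the mean of all tested compounds plus 3 SD, cut at about 5.5% in these data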;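 further: 100% = response to 3 µM Δ7-dafachronic acid high control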
ssDAF-12 act: S. stercoralis DAF-12 activation, primary screen | activation, % at 6.8 µM | HEK293 ssDAF-12/GRIP1 lit1-tk-luc reporter, luminescence; % of 3 µM dafachronic acid response | actives 1% (n = 370,000) | AID 652126;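 active means activation above the mean over all tested compounds plus 3 SD, cut at about 0.9% in these data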;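 further: 0% = DMSO-only wells and 100% = 3 µM delta7-dafachronic acid wells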
DAX1 inh-2: DAX1 (NR0B1) inhibition, primary screen | HEK293T StAR-luciferase reporter, SF-1/DAX-1 repression relief | inhibition, % at 6.8 µM | actives 1.1% (n = 370,000) | AID 652010;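 active means inhibition above the mean over all tested compounds plus 3 SD, cut at about 3.6% in these data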;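 further: 0% = DAX-1 cells with DMSO and 100% = cells lacking DAX-1 with DMSO; higher inhibition means more luminescence from relief of DAX-1 repression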
hgDAF12 conf: confirmation of H. glycines DAF-12 agonists | activation, % at 6.8 µM | HEK293 GAL4-hgDAF12 luciferase reporter, agonist mode; percent of butyrate response | actives 80% (n = 3,300) | AID 743050 | shares compounds with hgDAF-12 ag;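 active means mean activation over triplicate wells above the hit cutoff derived from the earlier primary screen, cut at about 11% in these data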;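 further: 0% = DMSO low control and 100% = 2 mM sodium butyrate high control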
LXRb DAF12 ctr: activates human LXR-beta, counter-screen for DAF-12 agonists; 3,300 tested, under 10 active; HEK293 Gal4-LXR luciferase reporter, 24 h; shares compounds with hgDAF-12 ag; activation, % at 6.8 µM;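 active means mean activation of the triplicate above a set limit carried over from the primary screen, none filed active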
Target sequence (P55055 whole entry, looked up, the tested form may be a part): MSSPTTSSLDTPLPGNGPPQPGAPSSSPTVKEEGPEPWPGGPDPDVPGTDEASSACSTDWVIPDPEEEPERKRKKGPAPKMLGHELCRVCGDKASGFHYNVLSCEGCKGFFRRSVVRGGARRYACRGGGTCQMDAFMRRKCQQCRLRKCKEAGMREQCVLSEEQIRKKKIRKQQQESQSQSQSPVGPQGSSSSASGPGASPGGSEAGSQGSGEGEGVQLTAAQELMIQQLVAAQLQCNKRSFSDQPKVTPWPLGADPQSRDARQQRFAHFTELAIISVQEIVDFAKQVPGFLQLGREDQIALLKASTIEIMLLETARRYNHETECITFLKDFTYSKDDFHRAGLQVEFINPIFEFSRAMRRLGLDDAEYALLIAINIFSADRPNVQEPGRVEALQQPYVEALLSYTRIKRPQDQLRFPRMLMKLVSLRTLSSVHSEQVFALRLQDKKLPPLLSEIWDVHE
* marks the source's active call; other numbers are inactive results; . = no result shown. An excerpt weighted towards active compounds, which were near 4.1% of everything screened.

SMILES | hgDAF-12 ag | DAX1 inh-1 | hcDAF12 agonist | ssDAF-12 act | DAX1 inh-2 | hgDAF12 conf | LXRb DAF12 ctr
O=C(/C=C/c1ccccc1[N+](=O)[O-])Nc1ccccc1 | 17.6* | 6.7* | 5.5 | 0.2 | 4.0* | 16.2* | 0.7
CC(C)Cc1cc(C(=O)NCc2cccs2)no1 | 18.7* | 3.0 | 2.1 | 0.9 | 4.3* | 13.2* | 0.5
O=C(NCc1ccco1)c1cc(-c2ccccc2)on1 | 23.3* | 3.2 | 2.1 | -0.3 | 2.6 | 22.4* | 0.4
C[C@H](CO)N1C[C@H](C)[C@@H](CN(C)Cc2ccccc2)Oc2ccc(NC(=O)CCCCCC(=O)Nc3ccccc3N)cc2C1=O | 15.8* | 2.8 | 2.5 | -0.9 | 1.8 | 9.0 | 0.0
O=[N+]([O-])c1ccc(-c2cn3ccccc3n2)cc1 | 6.7 | . | 2.4 | -0.5 | 1.9 | . | .
COc1ccc(NC(=O)CSc2nc3ccsc3c(=O)n2CCC(=O)O)c(OC)c1 | 14.4* | 0.2 | 0.8 | -1.1 | -0.3 | 1.5 | 0.0
CCCC(C(=O)NCCC(C)C)N(Cc1ccccc1)C(=O)c1snc(C(N)=O)c1N (stereo unspecified) | -2.4 | 1.5 | -1.8 | -1.0 | -0.4 | . | .
CCC(=O)NC(=S)Nc1ccccc1F | 2.3 | 0.0 | -0.8 | -1.0 | -0.9 | . | .
Cn1cnnc1SCC(=O)Nc1ccc2nc(SCc3ccccc3F)sc2c1 | 13.2* | 1.8 | 1.2 | -0.7 | 0.8 | 12.6* | 0.4
C=CCSc1nnc(-c2ccc(Cl)cc2Cl)o1 | 13.6* | 1.7 | 3.8 | 0.4 | 3.3 | 14.2* | 0.8
Cc1cc(C)c2c(N)c(C(=O)Nc3ccc([N+](=O)[O-])cc3)sc2n1 | 1.8 | 0.2 | 1.9 | -0.3 | 1.0 | . | .
Cc1ccc(S(=O)(=O)NCc2ccccc2)cc1C(=O)N(C)CC(=O)Nc1c(Cl)cccc1Cl | -2.9 | 1.0 | -0.9 | -0.9 | -1.3 | . | .
Cc1c(C#N)c(NC(=O)CCl)n(Cc2cccs2)c1C | -8.9 | -3.2 | -1.6 | -1.9 | -3.8 | . | .
Cc1cc(C)c(C(=O)CSc2nnc(N)s2)cc1C | 2.1 | -0.9 | -0.2 | -1.8 | 0.6 | . | .
Cc1ccc2nc(-c3ccc(NC(=O)CSc4nnc(-c5cccc(Cl)c5)n4Cc4ccco4)cc3)sc2c1 | 20.5* | . | 6.3* | 0.2 | 1.5 | 16.5* | 0.7
C(=N\Nc1nccc(-c2cccnc2)n1)/c1ccccc1 | 7.4 | . | 2.1 | -1.0 | 1.0 | . | .
CC(NC(=O)c1cc2c(=O)n(C)c3ccccc3c2n1C)c1ccc2c(c1)OCCO2 (stereo unspecified) | 17.4* | -0.1 | -1.3 | -0.6 | 0.5 | -4.1 | 0.0
N#Cc1ccc(C(=O)Nc2nc3ccccc3[nH]2)cc1 | 16.0* | 0.1 | 2.3 | 0.3 | 2.1 | 11.3* | 0.7
CS(=O)(=O)c1ccc2nc(NC(=O)c3ccco3)sc2c1 | 15.3* | -0.5 | 3.9 | -0.7 | 3.5 | 14.1* | 0.6
COc1ccc(N2Cc3ccccc3C2)cc1Cl | 13.7* | 0.3 | 0.0 | -0.3 | -1.6 | 6.2 | 0.2
CN(C)/C=N/C(=S)Nc1ccc(Cl)cc1 | 13.9* | 1.8 | 0.8 | -0.9 | 0.9 | 10.9* | 0.3
CC(Cc1ccco1)NC(=O)c1ccc(C(F)(F)F)cc1 (stereo unspecified) | 13.8* | -0.7 | 5.0 | 1.0* | 2.0 | 15.7* | 0.8
Cc1ccc(C(C)C)c(OCC(=O)NNC(=O)C(C(C)C)N2C(=O)c3ccccc3C2=O)c1 (stereo unspecified) | -1.1 | -0.5 | -0.8 | -1.8 | -0.1 | . | .
C=CCc1c(C)[nH]c2c(OC)cccc2c1=S | 0.0 | -0.1 | -1.4 | -1.4 | -1.1 | . | .
COc1cc(C2C(C#N)=C(N)OC3=C2C(=O)CC(C)(C)C3)c([N+](=O)[O-])cc1OC (stereo unspecified) | -2.1 | 0.7 | -0.4 | -1.3 | -0.3 | . | .
COc1ccc(-c2cc(C(=O)NN=C/C(C)=C/c3ccccc3)[nH]n2)cc1 | -1.7 | . | -0.7 | -1.6 | -2.3 | . | .
CCC(=O)Nc1cc2c(cc1Cl)-c1ccccc1C2 | 17.9* | 1.2 | 5.8* | 0.2 | 2.8 | 17.3* | 0.4
O=C(CC(=O)c1cccs1)c1ccncc1 | 25.5* | 2.6 | 5.0 | 0.2 | 3.7* | 4.4 | 0.1
